{"source": "PubChem BioAssay (NCI)", "note": "This is part of a sample that, as a whole, favours compounds with a hit. Of some 83,000 tested, about 20% had one in any assay.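 Results are percent growth after 48 hours of single-concentration exposure. 100 means growth as in untreated cells, lower positive values show inhibition; negative values down to -100 show cell death.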 A number with no mark means an inactive call. Active and inactive are the calls of the source. The calls were made as follows: active = growth percent below 10; inactive = the rest."}
{"test_system": "PC-3 prostate", "assay": "NCI-60 one-dose screen, 48 h (100 = growth as untreated, 0 = no growth, -100 = all killed)", "details": "10 µM unless noted"}
{"smiles": "COc1ccc(Sc2ccc3[nH]c(=O)nc(N)c3c2)cc1", "growth": "96.9%"}
{"smiles": "CCN1C(=O)C2(Nc3ccccc3S2)c2cc(C)ccc21", "note": "(stereo not given)", "growth": "89%"}
{"smiles": "CCOC(=O)c1cn2c3c(cc(F)cc3c1=O)C(CC)c1ccccc1C2", "note": "(stereo not given)", "growth": "81.6%"}
{"smiles": "Cc1nn(CC(=O)O)c2c1C(=O)CC(C)(C)C2", "growth": "102%"}
{"smiles": "O=C1/C(=C/c2ccc(Oc3ccccc3)cc2)N=C(c2ccccc2)N1CCc1cccs1", "growth": "62.1%"}
{"smiles": "COc1cccc(C2C3=C(COC3=O)N(CCO)c3cc4c(cc32)OCO4)c1", "note": "(stereo not given)", "growth": "32.4%"}
{"smiles": "COc1ccc2c(c1)c(=O)oc1c(C)c(OCC(C)=O)ccc12", "growth": "83.3%"}
{"smiles": "CC1=C(C/C=C(\\C)CCC[C@H](C)CCC[C@H](C)CCCC(C)C)C(=O)c2ccccc2C1=O", "growth": "98.2%"}
{"smiles": "O=S(=O)(OCCO)c1ccccc1", "growth": "99.3%"}
{"smiles": "COc1ccc(-c2nc3sccn3c2/C=C/C(=O)c2cc(OC)c(OC)c(OC)c2)cc1OC", "growth": "22.6%"}
{"smiles": "Cc1nc(NN)c([N+](=O)[O-])c(NN)n1", "growth": "104%"}
{"smiles": "COc1cc(/C=C2\\C(=O)N(c3c(Cl)cccc3Cl)c3ccccc32)cc(OC)c1O", "growth": "15.2%"}
{"smiles": "COc1cc(C2C3=C(COC3=O)N(CCO)c3cc4c(cc32)OCO4)cc(OC)c1O", "note": "(stereo not given)", "growth": "29.5%"}
{"smiles": "COc1ccccc1CNCCCCCCCCCCCCN1C(=O)c2ccc3c4c(ccc(c24)C1=O)C(=O)N(CCCCCCCCCCCCNCc1ccccc1OC)C3=O", "growth": "27.7%"}
{"smiles": "CCCCCCCCCCCCCCCC[N+]1(C)CCOCC1", "growth": "-52% (active)"}
